# KCNH2 3.1 block – KCNH2 3.1 (human) potassium channel inhibition; 340,000 compounds, 0.95% hits; U2OS KCNH2 3.1, thallium flux FluxOr; hits give low values; activity change, % (tested at about 1.8 µM);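 active = maximum activity change below -70%; inconclusive = maximum activity change from -70% to -50%; inactive = maximum activity change above -50%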;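 also: thallium influx rate constant from kinetic fluorescence after stimulation buffer; % is scaled to controls: 0 for no effect and ±100 for the full control effect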
#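 Normalized rate constant (relative to positive and negative DMSO controls) derived from a 2 min kinetic fluorescence read after stimulation; U2OS cells expressing the 3.1 isoform via virus at 1.77 x 10^8 /mL.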
# KB-3-1 cytotox – kills parental KB-3-1 adenocarcinoma cells | KB-3-1 viability, CellTiter-Glo ATP luminescence, 72 h | Potency, µM (doses to about 46.1 µM), most hits filed as cytotoxic | 400,000 compounds, 1.4% hits; also: potency is read from the fitted curve at half-maximal effect; % is scaled to controls: 0 for no effect and ±100 for the full control effect; nearly all actives have a fitted effect of over 60% in size
#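 Cytotoxicity in the drug-sensitive parental line KB-3-1 was scored as loss of CellTiter-Glo luminescence following 72 h incubation with compound. Values come from curve fitting of normalized concentration-response data.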
# SW480 rerep – DNA re-replication induction in SW480 cells; SW480 DNA re-replication, Hoechst DNA content imaging, 48 h; Potency, µM (series often up to 46.1 µM), for the others: at the top dose re-replication activation, hits mostly activators; 340,000 compounds, 1.8% hits; also: potency is read from the fitted curve at half-maximal effect; % of control where 0% means no effect; nearly all actives have a fitted effect of over 55% in size
#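 SW480 cells exposed to compounds for 48 hr at 37 C, 5% CO2, then Hoechst-stained 40 min. Nuclear DNA content imaged by fluorescence scanning (405 nm excitation, 500-530 nm emission); re-replication scored as increased high-intensity nuclei.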
# MCF10A rereplic – inducers of DNA re-replication in MCF 10A breast cells; MCF 10A DNA re-replication, Hoechst nuclear intensity, 48 h; Potency, µM (titrated, usually from 46.1 µM), for inactives: at the top dose activity, positive = re-replication, actives largely listed as activators; 350,000 compounds, 2.9% hits; also: potency is read from the fitted curve at half-maximal effect; % of control where 0% means no effect; nearly all actives have a fitted effect of over 50% in size
# KCNH2 WT inh – blocks the wildtype human KCNH2 potassium channel; Q12809; U2OS, BacMam KCNH2, thallium flux FluxOr; hits give low values; activity change, % at 1.84 µM; 340,000 compounds, 0.37% hits;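 active = maximum activity change below -70%; inconclusive = maximum activity change between -70% and -50%; inactive = maximum activity change above -50%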; also: % is scaled to controls: 0 for no effect and ±100 for the full control effect
# Target sequence (Q12809 whole entry, looked up): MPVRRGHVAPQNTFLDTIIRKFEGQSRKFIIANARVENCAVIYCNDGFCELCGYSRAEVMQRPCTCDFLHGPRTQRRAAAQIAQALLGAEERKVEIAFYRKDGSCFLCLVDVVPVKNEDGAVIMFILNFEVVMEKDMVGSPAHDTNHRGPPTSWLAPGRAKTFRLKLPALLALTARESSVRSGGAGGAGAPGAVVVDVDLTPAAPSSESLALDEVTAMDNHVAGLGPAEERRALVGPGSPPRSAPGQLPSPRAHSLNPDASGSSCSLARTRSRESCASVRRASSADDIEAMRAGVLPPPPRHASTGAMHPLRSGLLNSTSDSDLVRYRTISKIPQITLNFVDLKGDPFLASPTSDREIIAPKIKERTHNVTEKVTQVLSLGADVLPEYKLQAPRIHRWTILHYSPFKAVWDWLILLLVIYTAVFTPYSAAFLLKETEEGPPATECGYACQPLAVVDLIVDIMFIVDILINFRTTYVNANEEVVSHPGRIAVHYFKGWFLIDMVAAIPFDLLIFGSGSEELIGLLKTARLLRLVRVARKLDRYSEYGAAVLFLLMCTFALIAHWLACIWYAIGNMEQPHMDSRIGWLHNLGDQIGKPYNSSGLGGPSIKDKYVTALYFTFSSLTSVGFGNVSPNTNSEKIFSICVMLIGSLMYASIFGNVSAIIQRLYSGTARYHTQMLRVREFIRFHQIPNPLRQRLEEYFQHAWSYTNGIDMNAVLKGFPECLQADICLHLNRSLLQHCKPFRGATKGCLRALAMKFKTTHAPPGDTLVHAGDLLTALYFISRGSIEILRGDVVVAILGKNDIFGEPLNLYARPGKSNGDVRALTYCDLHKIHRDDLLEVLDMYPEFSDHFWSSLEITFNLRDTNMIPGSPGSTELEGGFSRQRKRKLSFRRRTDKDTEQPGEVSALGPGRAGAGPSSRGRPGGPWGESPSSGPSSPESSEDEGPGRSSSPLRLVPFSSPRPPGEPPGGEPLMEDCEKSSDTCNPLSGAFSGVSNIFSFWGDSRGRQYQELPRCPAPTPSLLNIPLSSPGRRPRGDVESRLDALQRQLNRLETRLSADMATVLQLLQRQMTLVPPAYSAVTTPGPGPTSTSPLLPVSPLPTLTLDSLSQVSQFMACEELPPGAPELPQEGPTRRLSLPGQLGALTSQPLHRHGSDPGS
#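 U2OS cells transduced with wild-type KCNH2 virus are loaded with FluxOr dye for 45 min, and thallium flux is measured in kinetic reads before and after stimulation buffer. Rate constants are normalized to DMSO controls.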
# KB-V1 MDR tox – KB-V1 MDR subline cytotoxicity. KB-V1 MDR cells viability, CellTiter-Glo, 72 h. Potency, µM (titrated, usually from 46.1 µM), most hits filed as cytotoxic. 400,000 compounds, 3.4% hits; also: potency is read from the fitted curve at half-maximal effect; % is scaled to controls: 0 for no effect and ±100 for the full control effect; nearly all actives have a fitted effect of over 60% in size
#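 KB-V1, DMEM (no phenol red) + 10% FBS; cpd pin-transferred, titration series; 72 h, 37 degrees C; CellTiter-Glo, luminescence. Data normalized, curve-fit.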
# Numbers without * were called inactive; i = inactive; ? = inconclusive; / = no result given; [ ] = dose if it differs, or a comment. An excerpt weighted towards active compounds, which were near 7.6% of everything screened. Unless noted, calls follow the shape of the dose curve; as a rule, active = well fitted curve in the direction sought with a large enough effect; inconclusive = small, poorly fitted or top-dose-only effect, or another doubt; inactive = no such curve, though single readings can be large; an effect the other way counts as inactive or inconclusive.
SMILES,KCNH2 3.1 block,KB-3-1 cytotox,SW480 rerep,MCF10A rereplic,KCNH2 WT inh,KB-V1 MDR tox
O=C(N/N=C/c1ccccc1O)C(=O)N1CCCCCC1,-4.0,?,5.8µM*,17.0%,2.7,i
O=C(NC1CCCc2ccccc21)C1CCN(c2c3c(nc4ncnn24)CCC3)CC1 (stereo not given),4.7,i,4.7%,-4.6%,-4.8,20.6µM*
COc1c(Cl)cc(Cl)cc1/C=C/C(=O)c1ccc(NC(=O)c2cccs2)cc1,-8.4,?,6.51µM*,3.66µM*,5.6,18.4µM*
CCCn1cc(NC(=O)C2CC(c3cccc(Br)c3)=NO2)cn1 (stereo not given),7.9,i,16.4µM*,23.1µM*,11.5,i
COc1ccc(-n2c(=O)c3c4c(sc3n(CC(=O)NCc3ccco3)c2=O)CCC4)c(OC)c1,9.6,i,-0.5%,11.0%,7.0,16.4µM*
CCCc1nnc(NC(=O)c2cn(CC)c3cc(N4CCN(C)CC4)c(F)cc3c2=O)s1,-8.6,i,-21.9%,1.8%,-5.0,i
N#C/C(=C\c1c(Oc2ccc(Cl)cc2)nc2ccccn2c1=O)C(=O)NC1CCS(=O)(=O)C1 (stereo not given),-2.4,?,?,5.17µM*,6.4,i
Cc1ccc(-n2c(Cc3cccn3C)nnc2SCC(=O)N2CCc3ccccc32)cc1,1.4,i,7.7%,6.5%,11.3,6.51µM*
OC(CNCCc1ccc(C(F)(F)F)cc1)COc1cccc2ccccc12 (stereo not given),-40.1,i,16.4µM*,20.6µM*,/,?
Cc1ccc2[nH]cc(CCNC(=O)Nc3ccccc3)c2c1,-0.4,i,3.9%,-5.6%,-3.5,i
CC(=O)c1c(C)oc2ccc(N(C(=O)c3ccncc3)S(=O)(=O)c3ccccc3)cc12,-1.2,i,-0.7%,3.3%,-5.5,?
CC1(C(=O)NCc2cccc(Cl)c2)Cc2c(-c3ccccc3)ccnc2O1 (stereo not given),/,i,/,/,/,i
O=S1(=O)N=C(Nc2ccc(N3CCOCC3)cc2)c2ccccc21,1.9,i,-8.7%,-0.6%,7.6,i
Nc1nc(N)c2sc3nc(C(F)(F)F)cc(C(F)(F)F)c3c2n1,13.1,i,-2.6%,?,3.5,18.4µM*
CCCCNC(=O)c1ccc2nc(CC)c(N(C)Cc3ccc(OC)cc3)n2c1,/,i,/,/,/,i
Cc1cc(N/N=C/c2ccc(F)cc2)nc(NCc2ccccc2)n1,-100.3*,?,-1.1%,?,10.0,?
COc1cc(OC)c2cc(C(=O)N/N=C/c3cccc(OC)c3O)[nH]c2c1,10.4,?,3.26µM*,17.9%,-4.3,?
Cc1ccc(S(=O)(=O)/N=C2\C=C(Nc3cccc(C(=O)O)c3)C(=O)c3ccccc32)c(C)c1,-1.6,?,?,6.51µM*,-1.0,i
O=C(NCCC(=O)N1CCN(Cc2c(F)cccc2Cl)CC1)c1ccc(Cl)cc1,-10.6,i,-16.8%,10.4%,-6.6,i
COc1ccc(/C=N/NC(=O)c2ccn[nH]2)cc1COc1ccc([N+](=O)[O-])c(C)c1,-5.6,i,?,1.8%,5.6,i
CN(C)CCNC(=O)COc1cccc2c1OC(C)(C)C2,15.2,i,14.0%,-7.2%,45.5,i
CC(=O)Nc1cccc(-c2ccnc3c2CC(C)(C(=O)Nc2cccc(Oc4ccccc4)c2)O3)c1 (stereo not given),/,?,/,/,/,20.6µM*
O=C(CCn1cnc2ccccc21)N/N=C/c1ccccc1O,3.3,?,8.2µM*,?,-1.1,i
COC(=O)[C@@H]1CC[C@H](C)[C@@H](c2ccc(C)cc2)N1C(=O)c1ccc(/C=N/OCC[C@@H]2C=C[C@H](OC(C)=O)[C@@H](COC(C)=O)O2)cc1,/,/,20.8%,6.5%,/,/
COC(=O)[C@]1(C)N[C@H](c2ccc(-c3ccccc3)cc2)[C@@H]2C(=O)N(C)C(=O)[C@@H]21,13.4,i,8.2%,-0.6%,0.2,i
SMILES,KCNH2 3.1 block,KB-3-1 cytotox,SW480 rerep,MCF10A rereplic,KCNH2 WT inh,KB-V1 MDR tox
Cc1ccc(NC(=O)CSc2ncccc2C(=O)Oc2cccc([N+](=O)[O-])c2)cc1Cl,-11.3,i,-4.6%,?,10.8,i
CCN(Cc1ccccc1)C(c1cc2cc(C)ccc2[nH]c1=O)c1nnnn1CCOC (stereo not given),-11.7,?,2.8%,0.7%,0.3,16.4µM*
Cc1nn(C)c(C)c1N1C(=O)c2cccc3c(N)ccc(c23)C1=O,-5.5,i,5.2%,13.4%,-19.3,i
Cc1cccc2c1CCCC2=O,33.4,i,-3.1%,-4.7%,-7.9,i
O=C(NCc1cccnc1)c1csc([C@@H]2C[C@H](O)[C@@H](CO)O2)n1,/,?,/,/,/,i
CC1(C)CC(=O)C(C=Nc2ccc(N)cc2)=C(O)C1,-11.0,i,?,0.651µM*,-23.5,i
COC(=O)c1c(C)oc2ccc(N(C(C)=O)S(=O)(=O)c3ccccc3)cc12,-7.8,23.1µM*,1.4%,9.6%,-0.4,2.31µM*
COc1cc(N(C)C)ccc1C=c1c2ccccc2n2c1cc(-c1ccccc1)[n+]2C,/,1.03µM*,?,8.0%,-2.3,?
CCc1ccc(C(O)c2ncc(-c3ccccc3C)[nH]2)cc1 (stereo not given),/,i,/,/,/,i
O=C(NCCC1=CCCCC1)c1cc(COc2c(F)cccc2F)on1,-7.6,i,-25.1%,-1.0%,-14.5,i
C/C(=N\OCC(=O)Nc1nc2ccccc2s1)c1ccccc1,3.2,i,-13.7%,?,2.7,?
COC(=O)c1ccccc1NC(=O)COC(=O)c1ccc(C)c(NC(=O)c2ccco2)c1,-3.3,i,?,25.5%,-12.4,3.66µM*
COc1ccc(-n2c(C)cc(C(=O)Cn3nc(C(=O)O)c4ccccc4c3=O)c2C)cc1,9.1,i,10.5%,12.5%,-3.4,14.6µM*
CCOC(=O)C1C(c2ccccc2)C(C(=O)OCC)S(=O)(=O)C(CCN(CC)CC)S1(=O)=O (stereo not given),-0.3,i,-3.3%,-6.0%,3.6,i
COCCN(C(=O)c1snc(C(N)=O)c1N)C(C(=O)NC1CCCCC1)c1ccc(OC)c(OC)c1 (stereo not given),-10.9,i,-4.6%,4.2%,-3.4,i
O=[N+]([O-])c1ccc(-c2cn(-c3ccccc3)c(=S)[nH]2)cc1,-13.9,i,-6.0%,-3.5%,-8.3,i
Nc1c2c(=O)oc(-c3ccccc3)cc2nn1-c1ccccc1,8.2,23.1µM*,16.4µM*,?,-2.8,11.6µM*
CC(=O)Nc1sc2c(c1-c1nc3ccccc3s1)CN(C(C)C)CC2,/,?,2.59µM*,?,/,?
Cn1c(=O)c(S(=O)C2CCCCC2)c(O)c2ccccc21 (stereo not given),-2.6,i,-13.5%,-0.5%,-3.6,i

# Screens as filed in PubChem BioAssay.
